# Legend:
# Settings in all cases: concentration: 1 μM, replicates: in singlicate; n = 1
# MET = tested on: MET
# MINK = tested on: T1, MINK
# T1 construct: gene MINK1
# MKK7 = tested on: MKK7
# MKNK1 = tested on: MKNK1
# MKNK2 = tested on: MKNK2
# MLCK = tested on: T2, MLCK
# T2 construct: gene MYLK3
# MLK1 = tested on: T3, MLK1
# T3 construct: gene MAP3K9
# MLK2 = tested on: MLK2
# MLK3 = tested on: MLK3
# MRCKA = tested on: MRCKA
# 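Note: KINOMEscan kinase panel screen.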
SMILES,%Inh (MET) [%],%Inh (MINK) [%],%Inh (MKK7) [%],%Inh (MKNK1) [%],%Inh (MKNK2) [%],%Inh (MLCK) [%],%Inh (MLK1) [%],%Inh (MLK2) [%],%Inh (MLK3) [%],%Inh (MRCKA) [%]
O=C(Nc1ccc2c(c1)OCO2)NC1CCN(c2ccnc(NCc3ccc(F)cc3)n2)CC1 [GSK1379859],0,0,0,0,0,0,0,0,0,0
CCC(=O)c1c(-c2ccccc2)c2cc(Cl)ccc2c(=O)n1Cc1ccc(C(=O)O)cc1,0,0,0,0,0,0,0,0,0,0
COc1cccc(-n2cnc3c(N)ncnc32)c1 [SKF-97416],0,22,30,0,31,5,2,0,0,13
CCn1c(-c2nonc2N)nc2ccccc21 [SB-693162/GW549034],14,36,0,0,59,2,0,10,0,0
Cl.NS(=O)(=O)c1cccc(Nc2cc(-c3ccc(F)cc3)n[nH]2)c1 [GW824645],0,57,19,8,0,29,0,4,0,0
CCc1nc(-c2cccc(C)c2)c(-c2ccncc2)s1,4,50,0,0,16,6,0,0,17,0
COc1cc(Nc2nccc(N3CCC(NC(=O)C(C)c4ccc(Cl)cc4)C3)n2)cc(OC)c1OC (centres unmarked) [GSK1379757],0,0,15,0,16,0,22,0,28,15
O=C(NCCNc1ccnc(Nc2ccc(F)cc2)n1)Nc1ccc2c(c1)OCO2 [GSK1379882],0,4,0,23,5,0,0,0,0,9
COc1ccc(-c2coc3ccc(-c4nnc(SCc5cccc(C#N)c5)o4)cc23)cc1,0,9,17,20,2,2,0,18,11,0
COc1cc(Nc2ccnc3ccc(C(F)(F)F)cc23)cc(OC)c1OC [GW577382],0,17,0,29,9,0,3,31,23,22
Cc1cccc(-c2nc(Nc3ccc4c(cnn4C)c3)c3ccccc3n2)n1 [GW876731],3,16,10,100,9,28,12,16,0,17
CN(C)c1cc(-c2ccc3c(N)n[nH]c3c2)nc(N)n1 [GSK2219329],0,0,0,0,9,0,3,0,3,0
Cl.c1ccc(Cn2cnc3cc(Nc4ncnc5ccccc45)ccc32)cc1 [GW272142],33,0,17,0,6,0,0,0,11,16
Fc1cccc(CSc2nnc(-c3ccc4c(c3)CCO4)o2)c1,10,5,6,3,4,7,0,0,0,0
CC(C)(C)c1ccc(C(=O)Nc2cn3cc(-c4ccccc4)ccc3n2)cc1,0,36,0,0,13,14,0,0,0,0
Cc1ccc(-c2ccc3c(ccc4sc5c(c43)NC[C@@H](C)N=C5N(C)C)n2)cn1,0,0,0,0,0,0,0,0,0,0
Nc1ncnc2c1ncn2-c1cccc(F)c1 [SKF-97560],18,9,29,0,32,18,5,30,10,0
COc1cc(OC)cc(-c2cc3cnc(N)nc3nc2NC(=O)NC(C)(C)C)c1,0,9,0,0,0,0,0,0,0,0

SMILES,%Inh (MET) [%],%Inh (MINK) [%],%Inh (MKK7) [%],%Inh (MKNK1) [%],%Inh (MKNK2) [%],%Inh (MLCK) [%],%Inh (MLK1) [%],%Inh (MLK2) [%],%Inh (MLK3) [%],%Inh (MRCKA) [%]
Cc1ccccc1COc1cc(-n2cnc3cc(Cl)ccc32)sc1C(N)=O [GW813349],24,35,0,2,0,0,11,9,0,29
CCn1c(-c2ccoc2)nc2cnccc21 [SB-733887],0,0,33,13,17,0,0,0,3,1
O=C1NC(=O)C(c2ccccc2)=C1Nc1cccc(O)c1 [SB-390534],0,22,0,0,21,0,0,0,6,0
Nc1nc(-c2ccccc2F)c(-c2ccnc3ccccc23)s1 [GW560459],0,81,15,12,0,0,0,0,5,15
COC(=O)c1c(-c2ccccc2)c2cc(Br)ccc2c(=O)n1Cc1ccc(NC(=O)CCC(=O)O)cc1,18,0,0,0,0,0,0,0,0,0
Cn1c(=O)c(F)c(Nc2ccc(I)cc2F)c2c(=O)n(OC[C@H](O)CO)cnc21,12,0,0,4,0,0,19,25,9,20
Cc1nc(N(C)[C@H]2CN(C(=O)CC#N)CC[C@H]2C)c2cc[nH]c2n1,0,0,0,0,0,0,0,11,0,0
CCS(=O)(=O)c1ccc(OC)c(Nc2ncc(-c3ccc(F)cc3)o2)c1.Cl [GW591947],0,0,0,0,0,0,0,0,6,10
CCC(=O)c1c(-c2ccccc2)c2cc(Cl)ccc2c(=O)n1Cc1cc(S(C)(=O)=O)n(CC(N)=O)n1,0,14,0,0,0,0,0,10,1,0
CN1C(=O)C(Nc2ccccc2)=C(c2ccccc2)C1=O [SB-300079],0,17,20,0,0,9,0,34,0,6
Nc1nc(N)c2nc(-c3ccccc3)[nH]c2n1 [SKF-12778],0,0,29,0,1,0,40,66,40,15
C[C@@H]1CC[C@H](C(=O)NC2CCCCC2)CN1c1cc(-c2ccc3c(N)n[nH]c3c2)nc(N)n1 [GSK2291363],0,12,0,12,18,0,4,0,32,15
Nc1n[nH]c2nnc(-c3ccccc3)c(-c3ccccc3)c12 [GW554060],0,0,7,11,49,0,0,0,8,4
CCS(=O)c1ccc(-c2coc3ccc(-c4nnc(C)o4)cc23)cc1 (centres unmarked),0,15,23,17,1,0,0,7,15,0
Nc1ncnc2c1ncn2-c1cccc2ccccc12 [SKF-97184],0,12,0,0,0,0,0,19,0,0
Nc1ncnc2c1ncn2-c1ccc(Cl)cc1 [AH2635],0,0,0,26,24,0,0,18,15,0
COc1cc2ncn(-c3cc(OCc4ccncc4Br)c(C(N)=O)s3)c2cc1OC [GW854278],0,44,0,15,8,0,2,17,9,0

# Source: publication PMC5540273 (PLoS ONE, 2017)
